Active and inactive are the calls of the source. Rule for the calls: active = hit-call score of the fitted dose curve at least 0.9, where 1 is the maximum; inactive = score below 0.9.
What was measured:
[1] = molecular target: Transcription factor E2F1 (Homo sapiens) (UniProt Q01094); test: ATG_E2F_CIS: Attagene CIS-FACTORIAL HepG2 Assay for human E2F Transcription Factor 1 (AID 2282935); settings: HepG2 Attagene cis-reporter, E2F reporter RNA transcripts; actives raise or lower the signal
Method in brief: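 Endogenous E2F1 activity read through cis-promoter reporter units transfected into HepG2. After 24 h compound treatment, reporter mRNA measured by RT-PCR, HpaI digestion and capillary electrophoresis. Bidirectional fit versus DMSO.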

[2] = ATG_E_Box_CIS: Attagene CIS-FACTORIAL HepG2 Assay for human Enhancer Box (E-box) (AID 2282936); settings: HepG2 E-box cis-reporter transcription, actives raise or lower the signal
Method in brief: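 HepG2 cells transiently transfected with multiplexed cis-element reporter units, dosed 24 h; reporter mRNA quantified by RT-PCR, 6-FAM labelling, HpaI digestion and capillary electrophoresis. E-box (USF1) signal fitted bidirectionally vs DMSO.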

[3] = ATG_M_61_CIS: Attagene CIS-FACTORIAL HepG2 Assay for M61 Transcription Factor (Internal Marker) (AID 2282937); settings: HepG2 Attagene CIS-FACTORIAL M61 internal marker reporter; actives raise or lower the signal
Method in brief: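 Using transiently transfected HepG2 liver cells, reporter transcript levels were assessed 24 h post-dosing by RT-PCR and capillary electrophoresis. Changes in either direction were fitted relative to DMSO controls.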

[4] = ATG_EGR_CIS: Attagene CIS-FACTORIAL HepG2 Assay for human Early Growth Response 1 (EGR1) (AID 2282938); settings: HepG2 Attagene CIS-FACTORIAL EGR reporter mRNA; actives raise or lower the signal
Method in brief: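 Fluorescent capillary-electrophoresis signal of reporter cDNA fragments serves as read-out. HepG2 cells bear transiently transfected cis-promoter reporter units and are exposed 24 h; gain- or loss-of-signal is fitted against DMSO.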

[5] = ATG_M_19_CIS: Attagene CIS-FACTORIAL HepG2 Assay for M19 Transcription Factor (Internal Marker) (AID 2282939); settings: HepG2 Attagene CIS-FACTORIAL M19 internal marker reporter; actives raise or lower the signal
Method in brief: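 Readout: fluorescent reporter-transcript fragments by capillary electrophoresis after RT-PCR. Human HepG2 liver cells carried transfected MRTU constructs reporting endogenous transcription-factor activity; exposure 24 h. Gain or loss of signal fitted relative to DMSO.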

[6] = ATG_ERE_CIS: Attagene CIS-FACTORIAL HepG2 Assay for Estrogen Response Element (ERE) (AID 2282940); settings: HepG2 ERE cis-reporter, Attagene RNA transcript; actives raise or lower the signal
Method in brief: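 Readout: reporter mRNA induction by RT-PCR, FAM-labelled primer extension, HpaI digestion and capillary electrophoresis, 24 h after dosing transfected HepG2 cells. Endogenous transcription factors act on cis-element-regulated reporters. Gain or loss fitted against DMSO.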

[7] = ATG_Ets_CIS: Attagene CIS-FACTORIAL HepG2 Assay for human Erythroblast Transformation Specific (ETS) (AID 2282941); settings: HepG2 ETS cis-reporter transcription, actives raise or lower the signal
Method in brief: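 Steps: transfect HepG2 with multiple reporter units; treat compound 24 h; isolate RNA, DNase-treat, reverse-transcribe; PCR-amplify, label with 6-FAM, digest with HpaI; separate by capillary electrophoresis. Activity fitted both directions versus DMSO.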

[8] = molecular target: Hepatocyte nuclear factor 3-beta (Homo sapiens) (UniProt Q9Y261); test: ATG_FoxA2_CIS: Attagene CIS-FACTORIAL HepG2 Assay for human Forkhead box A2 (FOXA2) (AID 2282942); settings: HepG2 cis-reporter transcription factor activity, 24 h; actives raise or lower the signal
Hepatocyte nuclear factor 3-beta (Homo sapiens), sequence (Q9Y261 whole entry, looked up, the tested form may be a part): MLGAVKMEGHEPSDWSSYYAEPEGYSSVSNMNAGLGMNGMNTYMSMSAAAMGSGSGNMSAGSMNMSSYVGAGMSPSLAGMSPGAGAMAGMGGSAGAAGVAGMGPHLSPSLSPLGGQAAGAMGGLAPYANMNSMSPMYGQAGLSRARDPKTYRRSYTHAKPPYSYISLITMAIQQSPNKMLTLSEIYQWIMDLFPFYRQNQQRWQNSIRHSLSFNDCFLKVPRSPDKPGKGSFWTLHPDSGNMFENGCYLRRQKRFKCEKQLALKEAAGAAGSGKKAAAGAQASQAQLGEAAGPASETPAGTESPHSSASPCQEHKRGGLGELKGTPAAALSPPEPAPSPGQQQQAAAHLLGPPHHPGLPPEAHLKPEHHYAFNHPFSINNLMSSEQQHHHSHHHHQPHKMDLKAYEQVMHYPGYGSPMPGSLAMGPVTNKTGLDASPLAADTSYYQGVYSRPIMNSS
Method in brief: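 Fluorescence signal of reporter cDNA fragments, separated by capillary electrophoresis, reflects endogenous transcription factor activity in transfected HepG2 after 24 h. Both increases and decreases fitted against DMSO.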

[9] = ATG_FoxO_CIS: Attagene CIS-FACTORIAL HepG2 Assay for human Forkhead box O (FoxO) (AID 2282943); settings: HepG2 Attagene cis-reporter, FoxO element, mRNA; actives raise or lower the signal
Method in brief: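 Transfected HepG2 reporter cells exposed to test chemical for 24 h; reporter RNA measured by reverse transcription, PCR and fluorescent capillary electrophoresis; curves fitted for increases and decreases against DMSO.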

[10] = ATG_GLI_CIS: Attagene CIS-FACTORIAL HepG2 Assay for human Zinc Finger Protein GLI1 (AID 2282945); settings: HepG2, Attagene cis-factorial reporter mRNA, GLI element; actives raise or lower the signal
Method in brief: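 Transiently transfected HepG2 cells report endogenous transcription factor activity via cis-element-driven reporter units. After 24 h compound exposure, reporter mRNA was measured by RT-PCR with capillary electrophoresis; bidirectional fitting against DMSO baseline.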

[11] = ATG_GRE_CIS: Attagene CIS-FACTORIAL HepG2 Assay for human Glucocorticoid Response Elements (GRE) (AID 2282947); settings: HepG2 GRE cis-reporter, Attagene multiplex mRNA; actives raise or lower the signal
Method in brief: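 Transiently transfected HepG2 cells carrying GRE cis-reporter units (endogenous TF activity) dosed 24 h; reporter mRNA quantified by RT-PCR, 6-FAM labelling, HpaI digestion and capillary electrophoresis. Bidirectional fit versus DMSO baseline.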

[12] = ATG_ISRE_CIS: Attagene CIS-FACTORIAL HepG2 Assay for human Interferon Regulatory Factor 1 (IRF1) binding to an Interferon-Stimulated Response Element (ISRE) (AID 2282948); settings: HepG2 ISRE cis-reporter (Attagene), mRNA transcription readout; actives raise or lower the signal
Method in brief: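 Transfected HepG2 (multiple reporter transcription units, cis elements) dosed 24 h. RNA → oligo(dT) RT → PCR → 6-FAM primer extension → HpaI → CE. DMSO = negative control/baseline.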

[13] = ATG_M_32_CIS: Attagene CIS-FACTORIAL HepG2 Assay for M32 Transcription Factor (Internal Marker) (AID 2282949); settings: HepG2 Attagene cis-factorial M32 reporter, mRNA; actives raise or lower the signal;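 note: background control marker of the multiplexed CIS panel rather than a real target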
Method in brief: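 HepG2 cells transiently transfected with multiplexed cis-regulated reporter units, dosed 24 h. Reporter mRNA quantified by RT-PCR, 6-FAM labelling, HpaI digestion and capillary electrophoresis; bidirectional fit vs DMSO.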

[14] = ATG_M_06_CIS: Attagene CIS-FACTORIAL HepG2 Assay for M06 Transcription Factor (Internal Marker) (AID 2282950); settings: HepG2 Attagene CIS-FACTORIAL M06 internal marker reporter; actives raise or lower the signal
Method in brief: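 Terse: HepG2, transient MRTU transfection (FuGene 6), 24 h dosing; total RNA, oligo(dT) RT, PCR, FAM label, HpaI cut, capillary electrophoresis; bidirectional fit vs DMSO baseline; background-control endpoint.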

[15] = molecular target: Hypoxia-inducible factor 1-alpha (Homo sapiens) (UniProt Q16665); test: ATG_HIF1a_CIS: Attagene CIS-FACTORIAL HepG2 Assay for human Hypoxia Inducible Factor 1 (HIF1A) (AID 2282951); settings: HepG2 Attagene cis-factorial HIF1a reporter transcription; actives raise or lower the signal
Hypoxia-inducible factor 1-alpha (Homo sapiens), sequence (Q16665 whole entry, looked up): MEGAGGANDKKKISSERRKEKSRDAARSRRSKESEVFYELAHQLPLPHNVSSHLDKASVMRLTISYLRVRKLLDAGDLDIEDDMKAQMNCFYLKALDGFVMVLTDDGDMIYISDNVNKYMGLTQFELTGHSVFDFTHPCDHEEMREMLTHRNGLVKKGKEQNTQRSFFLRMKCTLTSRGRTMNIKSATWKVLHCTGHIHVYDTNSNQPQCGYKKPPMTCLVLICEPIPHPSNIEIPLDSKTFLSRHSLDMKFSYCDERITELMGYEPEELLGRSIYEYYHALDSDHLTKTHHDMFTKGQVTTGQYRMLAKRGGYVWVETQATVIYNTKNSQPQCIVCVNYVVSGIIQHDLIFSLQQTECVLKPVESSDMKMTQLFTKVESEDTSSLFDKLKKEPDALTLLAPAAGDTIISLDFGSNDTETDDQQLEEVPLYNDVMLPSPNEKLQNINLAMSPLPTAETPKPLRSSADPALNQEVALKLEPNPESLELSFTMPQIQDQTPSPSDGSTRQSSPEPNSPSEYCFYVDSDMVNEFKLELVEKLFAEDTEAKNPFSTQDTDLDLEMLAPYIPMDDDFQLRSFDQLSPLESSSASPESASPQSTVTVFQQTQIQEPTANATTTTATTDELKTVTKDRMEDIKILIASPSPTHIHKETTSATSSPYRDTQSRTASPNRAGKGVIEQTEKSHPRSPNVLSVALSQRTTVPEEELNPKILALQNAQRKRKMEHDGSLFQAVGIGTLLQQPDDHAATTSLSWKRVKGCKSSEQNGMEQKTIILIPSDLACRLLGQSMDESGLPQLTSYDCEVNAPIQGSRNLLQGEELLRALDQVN
Method in brief: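 Endogenous-TF cis reporter readout, human HepG2 cells, 24 h incubation; mRNA detected via RT-PCR and capillary electrophoresis fluorescence; DMSO-normalised bidirectional fitting.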

[16] = molecular target: Hepatocyte nuclear factor 6 (Homo sapiens) (UniProt Q9UBC0); test: ATG_HNF6_CIS: Attagene CIS-FACTORIAL HepG2 Assay for human Hepatocyte Nuclear Factor 6 (HNF6) (AID 2282952); settings: HepG2 Attagene cis-factorial HNF6 reporter transcription; actives raise or lower the signal
Hepatocyte nuclear factor 6 (Homo sapiens), sequence (Q9UBC0 whole entry, looked up, the tested form may be a part): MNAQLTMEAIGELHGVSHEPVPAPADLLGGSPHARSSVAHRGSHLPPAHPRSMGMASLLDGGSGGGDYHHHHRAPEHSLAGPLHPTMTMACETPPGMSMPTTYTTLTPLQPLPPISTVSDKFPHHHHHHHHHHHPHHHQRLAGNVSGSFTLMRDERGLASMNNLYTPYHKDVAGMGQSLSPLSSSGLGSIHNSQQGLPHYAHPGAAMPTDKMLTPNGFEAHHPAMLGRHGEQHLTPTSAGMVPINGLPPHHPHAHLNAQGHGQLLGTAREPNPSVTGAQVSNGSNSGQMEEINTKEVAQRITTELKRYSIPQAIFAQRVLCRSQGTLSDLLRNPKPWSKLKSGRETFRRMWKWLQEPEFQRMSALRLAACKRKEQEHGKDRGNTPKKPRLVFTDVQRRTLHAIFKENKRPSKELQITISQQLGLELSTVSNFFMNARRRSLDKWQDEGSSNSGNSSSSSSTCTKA
Method in brief: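 Reporter mRNA induction or loss in HepG2 after 24 h exposure; transient cis-MRTU transfection; fragments quantified by capillary electrophoresis; bidirectional analysis, DMSO as negative control.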

[17] = molecular target: Heat shock factor protein 1 (Homo sapiens) (UniProt Q00613); test: ATG_HSE_CIS: Attagene CIS-FACTORIAL HepG2 Assay for human Heat Shock Transcription Factor 1 (HSE) (AID 2282953); settings: HepG2 HSE cis-reporter, Attagene RNA transcription; actives raise or lower the signal
Heat shock factor protein 1 (Homo sapiens), sequence (Q00613 whole entry, looked up, the tested form may be a part): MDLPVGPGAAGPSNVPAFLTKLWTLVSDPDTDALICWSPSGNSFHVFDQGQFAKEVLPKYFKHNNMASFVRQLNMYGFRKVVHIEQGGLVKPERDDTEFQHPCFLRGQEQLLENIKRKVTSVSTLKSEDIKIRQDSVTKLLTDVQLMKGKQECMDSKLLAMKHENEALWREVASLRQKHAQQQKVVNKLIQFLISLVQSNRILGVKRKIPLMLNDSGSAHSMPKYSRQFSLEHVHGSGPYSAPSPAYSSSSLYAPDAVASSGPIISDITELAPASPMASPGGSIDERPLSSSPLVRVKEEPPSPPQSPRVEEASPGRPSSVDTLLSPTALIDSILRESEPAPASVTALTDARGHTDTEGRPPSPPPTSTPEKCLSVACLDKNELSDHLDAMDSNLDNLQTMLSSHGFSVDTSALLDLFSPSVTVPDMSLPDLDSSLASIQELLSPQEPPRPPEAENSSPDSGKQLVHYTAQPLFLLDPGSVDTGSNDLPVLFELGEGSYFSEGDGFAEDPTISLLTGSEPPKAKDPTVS
Method in brief: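 Read-out: fluorescence of reporter-specific RT-PCR fragments separated by capillary electrophoresis. HepG2 carrying transfected cis-element reporter units; 24 h dosing; activity fitted in both directions relative to DMSO baseline.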

[18] = ATG_MRE_CIS: Attagene CIS-FACTORIAL HepG2 Assay for human Metal Responsive Element (MRE) (AID 2282954); settings: HepG2 MRE cis-reporter transcription, Attagene multiplex; actives raise or lower the signal
Method in brief: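 HepG2 cells transiently transfected with cis-element-driven reporter units; mRNA measured 24 h after dosing. Reporter transcripts quantified by RT-PCR, FAM labelling, HpaI digestion and capillary electrophoresis; bidirectional fit versus DMSO.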

[19] = ATG_GATA_CIS: Attagene CIS-FACTORIAL HepG2 Assay for human GATA Binding Protein (AID 2282944); settings: HepG2 GATA cis-element reporter, Attagene multiplex mRNA; actives raise or lower the signal
Method in brief: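 Read-out: fluorescent reporter mRNA fragments resolved by capillary electrophoresis after RT-PCR. Human liver HepG2 cells carried transiently transfected cis-regulated reporter constructs; chemicals incubated 24 h; gain or loss of signal fitted relative to DMSO.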

Measured: AC50

Transcription factor E2F1 (Homo sapiens), sequence (Q01094 whole entry, looked up): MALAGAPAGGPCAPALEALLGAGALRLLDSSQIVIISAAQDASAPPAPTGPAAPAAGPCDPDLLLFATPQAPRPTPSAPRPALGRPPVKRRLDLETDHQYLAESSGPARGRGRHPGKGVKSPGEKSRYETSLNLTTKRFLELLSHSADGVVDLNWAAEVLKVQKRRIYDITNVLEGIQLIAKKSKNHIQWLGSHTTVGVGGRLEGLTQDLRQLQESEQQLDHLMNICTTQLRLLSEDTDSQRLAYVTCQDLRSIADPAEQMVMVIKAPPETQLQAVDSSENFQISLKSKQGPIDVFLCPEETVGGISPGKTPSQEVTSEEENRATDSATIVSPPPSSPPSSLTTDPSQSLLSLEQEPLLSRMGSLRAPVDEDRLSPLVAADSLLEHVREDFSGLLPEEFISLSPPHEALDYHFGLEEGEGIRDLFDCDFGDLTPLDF

O=C1CCCCCCCCCCCC(=O)OCCO1
not listed: [19]
inactive: all other assays above

CCn1cc(C(=O)O)c(=O)c2ccc(C)nc21
not listed: [11] | [13] | [15] | [16]
inactive: all other assays above

CC1=CC[C@@H]2C[C@H]1C2(C)C
not listed: [11] | [14]
inactive: all other assays above

NC(=O)c1c(Cl)cccc1Cl
not listed: [11] | [13]
inactive: all other assays above

O=C1CCC(=O)N1
active: [15] 28.2 µM
not listed: [19]
inactive: all other assays above

CCCc1ccc(N)cc1
not listed: [11] | [14]
inactive: all other assays above

CC1=CCC(C(C)C)=CC1
not listed: [11] | [13]
inactive: all other assays above

CCCC1CCOC(C)S1 (configuration not stated)
not listed: [19]
inactive: all other assays above

— PubChem BioAssay (EPA / NIEHS)
